The values that follow come from PubChem BioAssay (EPA / NIEHS).

Each structure is given as a SMILES string. “And” between values parts separate entries of the source, which are not always exact repeats. Equal entries are not always repeated. Inconclusive results are not listed. The source made the active and inactive calls. Rule for the calls: active = hit-call score of the fitted dose curve at least 0.9, where 1 is the maximum; inconclusive = response in the unintended direction; inactive = score below 0.9.

The target in assay [1] is rat Adenylate Cyclase, Forskolin Stimulated, Adcy5 (gene 64532) (UniProt Q04400). Put plainly: NVS_ENZ_rACFSKBinding: NovaScreen (NVS) Enzymatic Assay for rat Adenylate Cyclase, Forskolin Stimulated (AID 2283232). Summed up:
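Chemicals were first tested at 25 uM in duplicate, then hits run as concentration series with top concentration 50 uM. Enzyme source was rat forebrain membranes; radiometric filter read-out after 1 h, referenced to DMSO.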

For assay [2], the system named is bovine Histamine 1 Receptor (H1), gene 281231. Put plainly: NVS_GPCR_bH1: NovaScreen (NVS) G Protein-Coupled Receptor Assay for bovine Histamine 1 Receptor (H1) (AID 2283246). Summed up: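 Hits from a 25 uM duplicate primary screen were retested in concentration series (top 50 uM); binding measured as scintillation-counted displacement of radioligand from bovine cerebellar membranes after 1 h, normalised to DMSO.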

Assay [3] addresses human Vascular Endothelial Growth Factor Receptor 3 (VEGFR3), FLT4 (gene 2324) (UniProt P35916). Put plainly: NVS_ENZ_hVEGFR3: NovaScreen (NVS) Enzymatic Assay for human Vascular Endothelial Growth Factor Receptor 3 (VEGFR3) (AID 2283229). In short, it runs like this:
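Chemicals first run in duplicate at 25 uM, with actives re-tested in concentration series to a top of 50 uM. Recombinant VEGFR3 activity measured after 1 h via fluorescence with mobility-shift product separation; inhibition fitted relative to DMSO.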

The target of assay [4] is rat Catechol-O-Methyl Transferase (COMT), Comt (gene 24267) (UniProt P22734). Put plainly: NVS_ENZ_rCOMT: NovaScreen (NVS) Enzymatic Assay for rat Catechol-O-Methyl Transferase (COMT) (AID 2283235). Summed up: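 Rat dorsal striatum extract served as COMT source; product quantified by HPLC/spectrophotometry, read at 0 h after dosing. Primary single-concentration screen at 25 uM, followed by concentration series to a 50 uM maximum.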
Chain of rat Catechol-O-Methyl Transferase (COMT), Comt (gene 24267) (P22734 whole entry, looked up): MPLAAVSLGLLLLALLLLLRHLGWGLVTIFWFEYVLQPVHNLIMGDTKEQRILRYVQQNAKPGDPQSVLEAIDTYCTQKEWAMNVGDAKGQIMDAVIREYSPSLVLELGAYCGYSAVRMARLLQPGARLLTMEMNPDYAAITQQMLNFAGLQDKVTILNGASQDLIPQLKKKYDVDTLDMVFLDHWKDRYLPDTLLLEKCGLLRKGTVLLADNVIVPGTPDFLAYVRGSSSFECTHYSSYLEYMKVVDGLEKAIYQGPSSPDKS

The target of assay [5] is human Vascular Endothelial Growth Factor Receptor 2 (VEGFR2), KDR (gene 3791) (UniProt P35968). Put plainly: NVS_ENZ_hVEGFR2: NovaScreen (NVS) Enzymatic Assay for human Vascular Endothelial Growth Factor Receptor 2 (VEGFR2) (AID 2283230). Summed up: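 Cell-free recombinant VEGFR2 kinase, fluorescent substrate with electrophoretic mobility-shift separation; read 1 h after dosing. Screened at 25 uM in duplicate, hits to concentration-response up to 50 uM; loss-of-signal versus DMSO.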

For assay [6], the system named is rat Monoamine Oxidase, MAO-A, Peripheral (MAOAP), gene 29253. Put plainly: NVS_ENZ_rMAOAP: NovaScreen (NVS) Enzymatic Assay for rat Monoamine Oxidase, MAO-A, Peripheral (MAOAP) (AID 2283237). In short, it runs like this: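 Scintillation counting tracked MAO-A activity in a cell-free rat liver mitochondrial membrane prep, read 1.17 hours after compound addition. Single-point duplicate testing at 25 uM preceded concentration-response follow-up; activity was fitted relative to DMSO.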

The target in assay [7] is guinea pig Leukotriene D4 Receptor (LTD4), CYSLTR1 (gene 100135514) (UniProt Q2NNR5). Put plainly: NVS_GPCR_gLTD4: NovaScreen (NVS) G Protein-Coupled Receptor Assay for guinea pig Leukotriene D4 Receptor (LTD4) (AID 2283248). Summed up: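 Guinea pig lung membrane preparation; bound radioligand measured by filter scintillation after 1 h, loss of signal versus DMSO marking displacement. Compounds tested at 25 uM in duplicate, hits retested to max 50 uM.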
Chain of guinea pig Leukotriene D4 Receptor (LTD4), CYSLTR1 (gene 100135514) (Q2NNR5 whole entry, looked up): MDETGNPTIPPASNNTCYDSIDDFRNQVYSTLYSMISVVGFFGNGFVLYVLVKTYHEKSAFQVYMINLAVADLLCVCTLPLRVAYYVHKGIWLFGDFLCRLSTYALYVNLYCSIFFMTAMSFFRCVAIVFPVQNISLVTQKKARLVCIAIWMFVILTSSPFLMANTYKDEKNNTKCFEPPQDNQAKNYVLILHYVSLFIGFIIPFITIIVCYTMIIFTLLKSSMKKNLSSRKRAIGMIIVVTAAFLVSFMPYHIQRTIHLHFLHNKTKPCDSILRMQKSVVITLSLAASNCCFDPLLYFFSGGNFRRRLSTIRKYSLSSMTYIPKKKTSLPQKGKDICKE

For assay [8], the target named is rat Acetylcholinesterase (AChE), Ache (gene 83817) (UniProt P37136). Put plainly: NVS_ENZ_rAChE: NovaScreen (NVS) Enzymatic Assay for rat Acetylcholinesterase (AChE) (AID 2283233). Summed up: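 Compounds first screened at 25 uM in duplicate, then those passing threshold tested in concentration series up to 50 uM, against AChE from rat brain membranes. Enzyme activity read by absorbance at 0.33 h; inhibition scored versus DMSO.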
Chain of rat Acetylcholinesterase (AChE), Ache (gene 83817) (P37136 whole entry, looked up): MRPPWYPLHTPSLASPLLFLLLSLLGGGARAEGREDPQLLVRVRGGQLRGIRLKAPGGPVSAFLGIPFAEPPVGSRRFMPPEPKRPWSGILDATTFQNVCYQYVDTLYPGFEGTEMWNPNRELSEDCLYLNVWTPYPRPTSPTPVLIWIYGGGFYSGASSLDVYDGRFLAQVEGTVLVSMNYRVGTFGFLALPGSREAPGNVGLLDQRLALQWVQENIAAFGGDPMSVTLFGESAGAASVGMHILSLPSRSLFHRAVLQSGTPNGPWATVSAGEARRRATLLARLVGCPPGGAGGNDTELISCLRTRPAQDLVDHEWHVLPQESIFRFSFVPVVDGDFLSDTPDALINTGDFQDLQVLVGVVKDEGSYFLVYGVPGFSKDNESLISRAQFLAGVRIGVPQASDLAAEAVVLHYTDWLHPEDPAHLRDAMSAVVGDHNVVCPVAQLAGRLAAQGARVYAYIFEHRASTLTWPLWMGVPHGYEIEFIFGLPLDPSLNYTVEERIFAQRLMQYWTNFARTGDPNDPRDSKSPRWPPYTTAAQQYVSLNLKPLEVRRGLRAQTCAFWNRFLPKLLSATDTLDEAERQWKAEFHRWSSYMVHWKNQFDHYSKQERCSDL

Assay [9] deals with rabbit Imidazoline 2 Central (I2C), CKB (gene 100009085) (UniProt P00567). Put plainly: NVS_ENZ_rabI2C: NovaScreen (NVS) Enzymatic Assay for rabbit Imidazoline 2 Central (I2C) (AID 2283228). Summed up: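 Rabbit brain membranes, cell-free; readout by filter-based scintillation counting 1.5 hours after dosing, loss of signal vs DMSO. Initial duplicate test at 25 uM, then concentration-response with 50 uM top concentration.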

Assay [10] deals with rat Monoamine Oxidase, MAO-B, Central (MAOBC), Maob (gene 25750) (UniProt P19643). Put plainly: NVS_ENZ_rMAOBC: NovaScreen (NVS) Enzymatic Assay for rat Monoamine Oxidase, MAO-B, Central (MAOBC) (AID 2283238). In short, it runs like this: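 Cell-free radiometric assay, rat brain lysate. Read-out: scintillation counts, 1.17 h post-dosing. Screen 25 uM in duplicate; actives (e.g. ≥30% inhibition) then singleton concentration-response, max 50 uM. Activity loss fitted relative to DMSO.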
Chain of rat Monoamine Oxidase, MAO-B, Central (MAOBC), Maob (gene 25750) (P19643 whole entry, looked up): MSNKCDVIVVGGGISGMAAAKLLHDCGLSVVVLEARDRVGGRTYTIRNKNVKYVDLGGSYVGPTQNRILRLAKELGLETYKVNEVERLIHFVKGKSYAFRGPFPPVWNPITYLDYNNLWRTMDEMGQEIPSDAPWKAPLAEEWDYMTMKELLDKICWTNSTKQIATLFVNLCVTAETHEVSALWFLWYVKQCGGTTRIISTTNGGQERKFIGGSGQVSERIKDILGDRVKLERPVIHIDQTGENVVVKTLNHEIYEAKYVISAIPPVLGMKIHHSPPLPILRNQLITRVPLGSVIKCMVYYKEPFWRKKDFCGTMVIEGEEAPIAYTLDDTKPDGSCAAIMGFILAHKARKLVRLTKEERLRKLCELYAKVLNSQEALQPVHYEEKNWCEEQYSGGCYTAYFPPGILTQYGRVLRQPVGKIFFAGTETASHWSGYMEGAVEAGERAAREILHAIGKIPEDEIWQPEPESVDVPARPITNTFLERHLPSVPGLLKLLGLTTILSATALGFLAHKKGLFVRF

For assay [11], the target named is rat Constitutive Nitric Oxide Synthase (CNOS), Nos1 (gene 24598) (UniProt P29476). Put plainly: NVS_ENZ_rCNOS: NovaScreen (NVS) Enzymatic Assay for rat Constitutive Nitric Oxide Synthase (CNOS) (AID 2283236). Summed up:
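Single 25 uM duplicate screen, then concentration series to 50 uM for chemicals meeting threshold. Rat brain membrane-derived CNOS activity detected radiometrically by filtration and scintillation counting, 1 h after compound addition; DMSO as baseline.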

The target in assay [12] is sheep Cyclooxygenase-1 (Cox1), PTGS1 (gene 443551) (UniProt P05979). Put plainly: NVS_ENZ_oCOX1: NovaScreen (NVS) Enzymatic Assay for sheep Cyclooxygenase-1 (Cox1) (AID 2283239).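 Note: actives reduce cyclooxygenase activity so potencies are for inhibitors.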 In short, it runs like this: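 Colorimetric enzyme readout using sheep seminal-vesicle cyclooxygenase-1, measured 0.66 h post-dosing. Single-concentration duplicates at 25 uM first, then concentration series for actives, with DMSO as baseline and plate controls.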
Chain of sheep Cyclooxygenase-1 (Cox1), PTGS1 (gene 443551) (P05979 whole entry, looked up): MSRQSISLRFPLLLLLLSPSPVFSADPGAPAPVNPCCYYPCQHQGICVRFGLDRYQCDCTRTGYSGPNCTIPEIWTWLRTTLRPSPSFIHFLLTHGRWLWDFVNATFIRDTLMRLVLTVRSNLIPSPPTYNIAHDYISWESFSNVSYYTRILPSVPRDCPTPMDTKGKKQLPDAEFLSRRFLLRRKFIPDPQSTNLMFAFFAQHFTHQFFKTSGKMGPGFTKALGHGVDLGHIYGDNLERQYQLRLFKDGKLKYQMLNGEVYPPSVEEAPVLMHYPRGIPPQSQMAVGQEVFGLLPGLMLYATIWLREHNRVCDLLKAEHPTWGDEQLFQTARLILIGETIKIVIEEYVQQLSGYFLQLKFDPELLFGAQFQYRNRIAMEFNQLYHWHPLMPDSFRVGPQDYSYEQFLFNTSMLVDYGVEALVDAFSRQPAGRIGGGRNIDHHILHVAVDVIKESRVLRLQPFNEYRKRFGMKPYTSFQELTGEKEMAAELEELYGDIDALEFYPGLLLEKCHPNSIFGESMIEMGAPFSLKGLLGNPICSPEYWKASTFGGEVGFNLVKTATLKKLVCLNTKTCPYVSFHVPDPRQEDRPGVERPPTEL

Assay [13] has as its target bovine Dopamine Receptor (DR), Non-selective Binding, DRD1 (gene 281125) (UniProt Q95136). Put plainly: NVS_GPCR_bDR_NonSelective: NovaScreen (NVS) G Protein-Coupled Receptor Assay for bovine Dopamine Receptor (DR), Non-selective Binding (AID 2283241). In short, it runs like this:
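Filter-based radioligand binding with bovine striatal membrane, incubated 1 h; DMSO as negative baseline. Initial duplicate single-point test at 25 uM preceded concentration series for actives.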

The target of assay [14] is rat Monoamine Oxidase, MAO-B, Peripheral (MAOBP), Maob (gene 25750) (UniProt P19643). Put plainly: NVS_ENZ_rMAOBP: NovaScreen (NVS) Enzymatic Assay for rat Monoamine Oxidase, MAO-B, Peripheral (MAOBP) (AID 2283242).
The target of assay [15] is sheep Cyclooxygenase-2 (Cox2), PTGS2 (gene 443460) (UniProt P79208). Put plainly: NVS_ENZ_oCOX2: NovaScreen (NVS) Enzymatic Assay for sheep Cyclooxygenase-2 (Cox2) (AID 2283231). In short, it runs like this: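 Compounds were first run at 25 uM in duplicate against tissue-extracted ovine COX-2; those passing a preset inhibition threshold went to singleton concentration-response testing with a 50 uM maximum. Read-out: absorbance at 0.66 hour.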

For assay [16], the system named is guinea pig Leukotriene B4 Receptor (LTB4), gene 100379538. Put plainly: NVS_GPCR_gLTB4: NovaScreen (NVS) G Protein-Coupled Receptor Assay for guinea pig Leukotriene B4 Receptor (LTB4) (AID 2283247). Summed up:
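Membranes from guinea pig spleen incubated 2 h with radioligand and compound; bound counts measured by filtration and scintillation. Screened first at 25 uM in duplicate, then actives titrated to a 50 uM top concentration relative to DMSO.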

Assay [17] deals with human Serotonin, 5-Hydroxytryptamine Receptor 2A (5HT2A), HTR2A (gene 3356) (UniProt P28223). Put plainly: NVS_GPCR_h5HT2A: NovaScreen (NVS) G Protein-Coupled Receptor Assay for human Serotonin, 5-Hydroxytryptamine Receptor 2A (5HT2A) (AID 2283249). In short, it runs like this: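 Radioligand displacement on human cortex tissue extract, counted by filtration and scintillation 1.5 h post-dosing. Initial single-concentration screen at 25 uM in duplicate, concentration series in follow-up; DMSO as baseline.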

For assay [18], the target named is Adenosine receptor A1 (Bos taurus) (UniProt P28190). Put plainly: NVS_GPCR_bAdoR_NonSelective: NovaScreen (NVS) G Protein-Coupled Receptor Assay for bovine Adenosine Receptor (AdoR), Non-selective Binding (AID 2283244). Summed up:
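Cell-free binding with membranes from bovine striatum: radioligand displaced by test chemical, read after 1 h by filtration and scintillation. Single-point 25 uM duplicate primary, 50 uM top concentration in follow-up curves, DMSO baseline.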

Chain of rat Adenylate Cyclase, Forskolin Stimulated, Adcy5 (gene 64532) (Q04400 whole entry, looked up): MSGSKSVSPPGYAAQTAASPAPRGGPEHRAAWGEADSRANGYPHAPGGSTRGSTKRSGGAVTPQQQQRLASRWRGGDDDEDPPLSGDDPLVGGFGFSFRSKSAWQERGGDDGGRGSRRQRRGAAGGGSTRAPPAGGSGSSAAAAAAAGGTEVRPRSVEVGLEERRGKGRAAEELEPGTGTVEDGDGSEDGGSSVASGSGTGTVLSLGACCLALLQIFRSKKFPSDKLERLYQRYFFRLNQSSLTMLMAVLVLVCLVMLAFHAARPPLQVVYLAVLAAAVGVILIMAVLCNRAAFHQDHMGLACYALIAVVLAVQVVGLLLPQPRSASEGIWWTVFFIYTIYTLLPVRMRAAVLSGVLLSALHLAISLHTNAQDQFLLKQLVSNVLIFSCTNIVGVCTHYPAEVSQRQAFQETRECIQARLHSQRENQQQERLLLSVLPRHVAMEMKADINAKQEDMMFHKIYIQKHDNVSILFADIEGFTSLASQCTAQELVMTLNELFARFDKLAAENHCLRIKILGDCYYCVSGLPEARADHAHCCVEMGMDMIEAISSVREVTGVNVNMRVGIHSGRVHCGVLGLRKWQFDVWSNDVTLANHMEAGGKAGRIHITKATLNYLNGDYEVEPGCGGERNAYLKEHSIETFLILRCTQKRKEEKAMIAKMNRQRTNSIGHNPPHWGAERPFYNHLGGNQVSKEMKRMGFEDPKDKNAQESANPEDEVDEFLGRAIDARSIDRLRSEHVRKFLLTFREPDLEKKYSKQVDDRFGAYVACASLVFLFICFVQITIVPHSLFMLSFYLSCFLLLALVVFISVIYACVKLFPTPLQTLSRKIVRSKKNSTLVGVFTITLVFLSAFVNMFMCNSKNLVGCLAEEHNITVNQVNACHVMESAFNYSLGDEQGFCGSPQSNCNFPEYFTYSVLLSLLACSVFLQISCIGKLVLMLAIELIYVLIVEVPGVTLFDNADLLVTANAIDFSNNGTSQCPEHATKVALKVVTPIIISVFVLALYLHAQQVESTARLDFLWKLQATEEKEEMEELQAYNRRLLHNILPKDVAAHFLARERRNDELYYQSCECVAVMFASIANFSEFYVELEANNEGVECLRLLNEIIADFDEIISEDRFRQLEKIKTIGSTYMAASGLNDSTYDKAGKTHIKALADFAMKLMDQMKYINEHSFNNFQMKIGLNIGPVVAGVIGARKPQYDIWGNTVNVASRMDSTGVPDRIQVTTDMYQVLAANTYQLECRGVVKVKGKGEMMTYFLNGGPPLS
Chain of rat Constitutive Nitric Oxide Synthase (CNOS), Nos1 (gene 24598) (P29476 whole entry, looked up): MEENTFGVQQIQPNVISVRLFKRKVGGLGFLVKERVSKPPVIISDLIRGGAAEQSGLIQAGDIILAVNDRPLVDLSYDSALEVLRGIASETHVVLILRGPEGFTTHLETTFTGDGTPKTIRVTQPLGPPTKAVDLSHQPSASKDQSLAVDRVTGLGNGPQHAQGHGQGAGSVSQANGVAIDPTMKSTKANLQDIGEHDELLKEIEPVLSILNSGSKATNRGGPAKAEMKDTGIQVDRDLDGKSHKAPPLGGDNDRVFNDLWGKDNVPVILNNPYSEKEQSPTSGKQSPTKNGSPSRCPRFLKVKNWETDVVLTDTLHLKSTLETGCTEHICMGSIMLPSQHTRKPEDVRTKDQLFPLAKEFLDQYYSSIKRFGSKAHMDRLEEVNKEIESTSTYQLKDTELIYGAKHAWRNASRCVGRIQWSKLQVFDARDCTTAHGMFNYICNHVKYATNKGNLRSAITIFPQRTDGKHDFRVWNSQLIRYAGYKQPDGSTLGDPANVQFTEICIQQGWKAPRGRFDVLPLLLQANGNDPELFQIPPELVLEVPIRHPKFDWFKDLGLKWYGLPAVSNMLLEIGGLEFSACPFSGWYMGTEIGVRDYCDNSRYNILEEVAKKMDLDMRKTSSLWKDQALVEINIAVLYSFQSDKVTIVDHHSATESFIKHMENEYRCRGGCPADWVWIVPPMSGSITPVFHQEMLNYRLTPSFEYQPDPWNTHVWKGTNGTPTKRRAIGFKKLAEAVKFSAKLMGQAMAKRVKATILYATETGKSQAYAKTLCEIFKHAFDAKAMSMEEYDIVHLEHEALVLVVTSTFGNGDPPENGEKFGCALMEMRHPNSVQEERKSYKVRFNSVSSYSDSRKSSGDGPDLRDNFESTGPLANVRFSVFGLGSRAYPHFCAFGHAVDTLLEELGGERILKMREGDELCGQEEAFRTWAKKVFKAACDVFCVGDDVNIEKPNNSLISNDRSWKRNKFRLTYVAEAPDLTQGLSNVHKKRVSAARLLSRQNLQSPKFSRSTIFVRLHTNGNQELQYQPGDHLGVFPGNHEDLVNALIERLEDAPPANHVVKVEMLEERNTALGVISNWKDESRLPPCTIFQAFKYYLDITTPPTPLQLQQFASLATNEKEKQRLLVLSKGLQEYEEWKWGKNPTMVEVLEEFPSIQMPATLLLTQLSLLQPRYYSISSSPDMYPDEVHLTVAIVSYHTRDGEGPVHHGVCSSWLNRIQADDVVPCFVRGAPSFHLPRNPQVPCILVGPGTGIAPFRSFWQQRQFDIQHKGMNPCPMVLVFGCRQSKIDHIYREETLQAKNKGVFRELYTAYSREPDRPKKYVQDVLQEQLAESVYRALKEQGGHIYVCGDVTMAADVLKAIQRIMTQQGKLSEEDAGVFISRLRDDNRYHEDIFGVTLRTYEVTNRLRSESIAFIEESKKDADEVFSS

`CC(C)Oc1cc(-n2nc(C(C)(C)C)oc2=O)c(Cl)cc1Cl`: the compound was called inactive in assay [1] and in assay [2].

As for `N#Cc1cc(Br)c(O)c(Br)c1`, the result in [3] was inactive. Moreover, in assay [4], the AC50 was 0.677 µM (active).

With `C=CCC1=C(C)C(OC(=O)C2C(C=C(C)C)C2(C)C)CC1=O` (stereo not drawn), the compound was classed as inactive in assay [5], in [6] and in [7].

On to `CCON=C(CC)C1=C(O)CC(c2c(C)cc(C)cc2C)CC1=O` (stereo not drawn), for which, in [7], the concentration at half-maximal activity (AC50) is 4.89 µM (active).

Take `CCOc1cc(Oc2ccc(C(F)(F)F)cc2Cl)ccc1[N+](=O)[O-]`: in assay [7], the outcome was inactive.

For the compound `COP(=S)(OC)Oc1nc(Cl)c(Cl)cc1Cl`, the result in assay [8] and in assay [4] was inactive.

On to `O=C(Nc1ccccc1)Nc1ccnc(Cl)c1`, for which the outcome in assay [9] and in assay [10] was inactive.

Regarding `CCCCOC(=O)c1ccccc1C(=O)OCCCC`, the compound was classed as inactive in assay [11], in assay [12] and in assay [13].

Turning to `COC(=O)C=C(C)OP(=O)(OC)OC`, the AC50 in [8] was 1.52 µM (active). Further, the outcome in [14] was inactive.

As for `CC1=C(C(=O)Nc2ccccc2)SCCO1`, the compound was called inactive in [6].

In the case of `CCCN(CCC)c1c([N+](=O)[O-])cc(S(N)(=O)=O)cc1[N+](=O)[O-]`, the compound was called inactive in assay [15], in [1] and in assay [11].

In the case of `C=CCC1=C(C)[C@@H](OC(=O)[C@@H]2[C@@H](C=C(C)C)C2(C)C)CC1=O`, in assay [12], the outcome was inactive.

`C#CCOS(=O)OC1CCCCC1Oc1ccc(C(C)(C)C)cc1` (stereo not drawn): the AC50 in assay [10] is 13.3 µM (active). The compound was classed as inactive in assay [7].

As for `CCCCNC(=O)n1c(NC(=O)OC)nc2ccccc21`, in assay [9], the concentration at half-maximal activity (AC50) was 14.2 µM (active). Also, the compound was called inactive in [1] and in assay [16].

`Fc1ccc(Oc2ccnc3cc(Cl)cc(Cl)c23)cc1`: in assay [17], the result was inactive.

With `CC1COC(Cn2cncn2)(c2ccc(Oc3ccc(Cl)cc3)cc2Cl)O1` (stereo not drawn), the concentration at half-maximal activity (AC50) in assay [6] is 1.3 µM (active).

Turning to `CNC(=O)ON=CC(C)(C)SC`, the half-maximal activity concentration (AC50) in assay [8] was 6.41 µM (active).

For the compound `Oc1ccccc1-c1ccccc1`, in assay [12], the AC50 was 8.97 µM (active).

`CO/C=C(/C(=O)OC)c1ccccc1Oc1cc(Oc2ccccc2C#N)ncn1`: the call in assay [5] and in [12] was inactive. Also, the AC50 in assay [18] is 19.1 µM (active) and 7.23 µM (active).

Take `COc1ccc(C(c2ccc(OC)cc2)C(Cl)(Cl)Cl)cc1`: the half-maximal activity concentration (AC50) in [10] was 25 µM (active).

For the compound `CC(C)(C)c1ccc(CSc2cnn(C(C)(C)C)c(=O)c2Cl)cc1`, the outcome in assay [10] and in assay [12] was inactive.

The AC50 is the concentration at which the activity in the assay is half-maximal.
